Consider 11 compounds from PubChem BioAssay (NCATS).

Structures are written as SMILES. Inconclusive results are not listed. Active and inactive are the calls of the source. Unless noted, calls follow the shape of the dose curve; as a rule, active = well fitted curve in the direction sought with a large enough effect; inconclusive = small, poorly fitted or top-dose-only effect, or another doubt; inactive = no such curve, though single readings can be large; an effect the other way counts as inactive or inconclusive. *1 amine or outer side, *2 acyl side, *3 side chain or, on linkers, in order; H or OH if unused. Where a SMILES comes first, the peptide text is derived from it. [ ]: non-standard residue; d: D form. X7 = O=C([C@@H](CC(O)CCl)O[*:1])[*:2]; aIle = CC[C@@H](C)[C@H](N)C(=O)O; NMeV = CN[C@H](C(=O)O)C(C)C; NMeA = CN[C@@H](C)C(=O)O; βAla = NCCC(=O)O

Test [1] concerns Zika virus NS2B-NS3 protease (unlinked complex). As to the kind of experiment: Primary screen GU Rhodamine qHTS for Zika virus inhibitors: Unlinked NS2B-NS3 protease assay (AID 1347159). Also: nearly all actives have a fitted effect of over 60% in size. Also: potency is read from the fitted curve at half-maximal effect. As to activity change, negative = inhibition: % is scaled to controls: 0 for no effect and ±100 for the full control effect. In a few lines:
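Buffer 10 mM Tris-HCl pH 8.0, 0.01% Tween 20. Unlinked protease 25 nM; compound preincubation 15 min, RT, protected from light. Substrate Rhod110, 1.5 microM; ~15% conversion in 15 min.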

The test system of test [2] is Zika virus NS2B-NS3 protease (linked construct). As to the kind of experiment: Primary screen NINDS Rhodamine qHTS for Zika virus inhibitors (AID 1347160). Also: nearly all actives have a fitted effect of over 55% in size. As to activity change, negative = inhibition: % is scaled to controls: 0 for no effect and ±100 for the full control effect. In a few lines:
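Aprotinin served as in-plate control. Conditions: 25 nM linked NS2B-NS3, pH 8.0 Tris buffer, titrated compounds, 15 min preincubation and 15 min reaction with 1.5 microM Rhod110 substrate at room temperature.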
For orientation: Quantitative high-throughput screening tests each substance at several concentrations.

The nature of test [3]: Primary qHTS for inhibitors of nuclear receptor binding SET domain protein 2 (NSD2) in an RCH-ACV wild type WT cells (2C) (AID 1645877). Also: nearly all actives have a fitted effect of over 70% in size. Also: potency is read from the fitted curve at half-maximal effect.
Test [4] deals with Glutathione peroxidase 1 (Homo sapiens) (UniProt P07203). As to the kind of experiment: Primary qHTS Assay for Inhibitors of Recombinant Selenoprotein Glutathione Peroxidase 1 (GPX1) (AID 1845191). Also: nearly all actives have a fitted effect of over 65% in size. A digest of the protocol:
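NADPH consumption tracked by fluorescence at 340/450 nm between t=0 and t=15 min, room temperature. Final mix: 10 nM GPX1, 100 nM glutathione reductase, 1 mM GSH, 0.5 mM NADPH, 0.5 mM cumene hydroperoxide, 0.01% BSA; 30 min compound–enzyme preincubation.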

Test [5] is described as follows: Primary redox qHTS assay for identification of artifact compounds. (AID 1845223).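 Also: 0% = DMSO and 100% = reference compound.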 A digest of the protocol:
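Redox-cycling detection via DTT (250 uM final) oxidation coupled to Amplex Red (25 uM)/HRP (250 mU/mL) in HBSS. 15 min preincubation plus 30 min after DTT, room temperature. Ex/Em 525/598 nm; 4-parameter Hill fit against DMSO and 10 uM DA3003.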

The next test concerns KB-3-1. As to the kind of experiment: Cytotoxic Profiling of Annotated Libraries Using Quantitative High-Throughput Screening (AID 1296008). Also: % is scaled to controls: 0 for no effect and ±100 for the full control effect; nearly all actives have a fitted effect of over 60% in size. The settings on record: Five cell lines viability, CellTiter-Glo ATP luminescence, 48-72 h; max response: stronger effect = lower value. In a few lines: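 Cytotoxicity was measured as CellTiter-Glo ATP luminescence, read after 10 min at room temperature. Compound treatment of the cells lasted 48 or 72 hr at 37 degrees Celsius in a qHTS format.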
A general note: Cellular ATP, detected with luciferase, serves as a proxy for viable cell number.

A further test deals with HeLa. As to the kind of experiment: Primary qHTS to identify gynecologic anti-cancer compounds using libraries of approved drugs and bioactive compounds (AID 1345084). Also: nearly all actives have a fitted effect of over 55% in size. Also: potency is read from the fitted curve at half-maximal effect. The conditions noted are these: Gynecologic cancer cell panel viability, ATPlite luminescence, 48 h; series mostly up to 57.5 µM. A digest of the protocol:
(§1)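 Cytotoxicity screen measuring ATP content by luciferase luminescence. Each compound is applied at five concentrations for 48 h at 37 C with 5% CO2.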

A further test has as its system SKOV3. Described as above. The settings on record: Gynecologic cancer cell panel viability, ATPlite luminescence, 48 h; series mostly up to 57.5 µM. In a few lines: as §1
Test [6] is described as follows: Primary fluorescence-based thiol-reactive (MSTI) qHTS assay for identification of artifact compounds. (AID 1845221).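 Also: thiol-reactive compounds lower the probe fluorescence signal; nearly all actives have a fitted effect of over 65% in size.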 In a few lines: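 Curve-fitted percent inhibition (4-parameter Hill) derived from fluorescence, Ex 525/Em 598 nm, scaled with Acetyl-MSTI and MSTI; 1 h incubation at room temperature.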
Test [7] can be described thus: P-glycoprotein substrates identified in KB-3-1 adenocarcinoma cell line, qHTS therapeutic library screen (AID 1346986). Also: nearly all actives have a fitted effect of over 60% in size. A digest of the protocol:
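Viability read by CellTiter-Glo after 72 h compound exposure in dose-response of KB-3-1 and KB-8-5-11 (P-gp-high) cells. Hits needed AC50 < 10 uM, >50% maximum response and curve class -1.1 to -2.4. Cherry-picks retested ± tariquidar, including pcDNA/MDR-19 HEK-293 pair.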

Another test deals with HACAT. In words: qHTS assay to identify novel small-molecules to repurpose for Merkel cell carcinoma treatment (AID 1296009). Also: nearly all actives have a fitted effect of over 60% in size. The conditions noted are these: MCC and control cell lines, CellTiter-Glo viability, 72 h; at 44.8 µM (top of the series) unless noted. A digest of the protocol:
(§2)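 Cell viability, measured as CellTiter-Glo luminescence, was normalized between DMSO and no-cell wells. The cells had been exposed to 8- or 11-point compound dilutions for 72 hr at 37 degree celsius.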

Test [8] has as its target Cytochrome P450 2D6 (Homo sapiens) (UniProt P10635). In words: Cytochrome P450 family 2 subfamily D member 6 (CYP2D6) small molecule antagonists: luciferase biochemical (cell-free) qHTS assay (AID 1645840; active = well fitted curve in the direction sought with a large enough effect in the repeat runs; an effect the other way counts as inactive or inconclusive; also: nearly all actives have a fitted effect of over 55% in size; also: potency is read from the fitted curve at half-maximal effect; as to activity change, negative = inhibition: % is scaled to controls: 0 for no effect and ±100 for the full control effect). In a few lines:
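P450-Glo CYP2D6 system: proluciferin substrate converted by enzyme to luciferin, read by luminescence proportional to activity. Enzyme-substrate mix with compound 10 min at room temperature, then NADPH regeneration 1 h before detection reagent.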

Test [9] addresses Cytochrome P450 2C9 (Homo sapiens) (UniProt P11712). As to the kind of experiment: Cytochrome P450 family 2 subfamily C member 9 (CYP2C9) small molecule antagonists: luciferase biochemical (cell-free) qHTS assay (AID 1645842; active = well fitted curve in the direction sought with a large enough effect in the repeat runs; an effect the other way counts as inactive or inconclusive; also: % is scaled to controls: 0 for no effect and ±100 for the full control effect; nearly all actives have a fitted effect of over 55% in size). In a few lines:
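P450-Glo CYP2C9 system: proluciferin substrate with enzyme in mix containing 0.4% BSA, 10 min at room temperature, then NADPH regeneration solution added and incubated 1 h at 37C. Detection reagent stopped reaction; luminescence read after 20 min as RLU.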

Test [10] in a line: Cytotoxicity counterscreen for inhibitors of SARS-CoV-2 cell entry (AID 1645845; calls by dose curve; also: % is scaled to controls: 0 for no effect and ±100 for the full control effect; nearly all actives have a fitted effect of over 50% in size). In a few lines:
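ATP-content luminescence (ATPLite 1step, 15 min RT) read after 48 h compound exposure of Expi293F cells stably expressing human ACE2; normalized to cells-only wells and media-only wells.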
(In general: Counterscreens check selectivity or assay interference.)

The nature of test [11]: Primary qHTS to identify inhibitors of SARS-CoV-2 cell entry (AID 1645846; calls by dose curve; also: nearly all actives have a fitted effect of over 45% in size). The conditions noted are these: activity change, negative = inhibition: at 57.1 µM (top of the series) unless noted. A digest of the protocol:
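Inhibition of spike-mediated entry was scored in human ACE2-transfected Expi293F cells. Particles were MLV-pseudotyped with Wuhan-Hu-1 S carrying a 19-aa C-terminal deletion; signal was luciferase after two days, scaled between spike PP and fusion-protein-free PP.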

The test system of the next test is NIH3T3. In words: qHTS assay to identify novel small-molecules to repurpose for Merkel cell carcinoma treatment (AID 1296009). Also: nearly all actives have a fitted effect of over 60% in size. The settings on record: MCC and control cell lines, CellTiter-Glo viability, 72 h; at 44.8 µM (top of the series) unless noted. A digest of the protocol:
as §2

Chain of Cytochrome P450 2D6 (Homo sapiens) (P10635 whole entry, looked up): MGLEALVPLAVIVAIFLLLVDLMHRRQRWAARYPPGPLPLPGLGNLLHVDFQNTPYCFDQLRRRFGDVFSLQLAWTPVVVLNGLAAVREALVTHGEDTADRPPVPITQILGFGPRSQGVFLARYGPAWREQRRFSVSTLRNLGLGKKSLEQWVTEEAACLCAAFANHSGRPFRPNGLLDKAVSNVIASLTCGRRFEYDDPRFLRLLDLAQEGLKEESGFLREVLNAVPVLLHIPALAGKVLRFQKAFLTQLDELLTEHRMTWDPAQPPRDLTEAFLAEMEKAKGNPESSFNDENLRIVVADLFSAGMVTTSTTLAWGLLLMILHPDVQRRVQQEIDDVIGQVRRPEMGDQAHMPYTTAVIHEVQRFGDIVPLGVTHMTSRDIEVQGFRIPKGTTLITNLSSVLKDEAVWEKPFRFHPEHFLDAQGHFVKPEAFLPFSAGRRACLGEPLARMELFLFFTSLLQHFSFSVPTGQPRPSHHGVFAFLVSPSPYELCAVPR
Chain of Glutathione peroxidase 1 (Homo sapiens) (P07203 whole entry, looked up): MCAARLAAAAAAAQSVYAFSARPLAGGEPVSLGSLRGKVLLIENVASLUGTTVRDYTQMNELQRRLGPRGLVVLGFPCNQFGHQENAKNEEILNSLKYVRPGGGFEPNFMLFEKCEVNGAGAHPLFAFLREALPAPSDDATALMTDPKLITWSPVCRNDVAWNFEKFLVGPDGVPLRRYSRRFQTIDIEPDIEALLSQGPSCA
Chain of Cytochrome P450 2C9 (Homo sapiens) (P11712 whole entry, looked up): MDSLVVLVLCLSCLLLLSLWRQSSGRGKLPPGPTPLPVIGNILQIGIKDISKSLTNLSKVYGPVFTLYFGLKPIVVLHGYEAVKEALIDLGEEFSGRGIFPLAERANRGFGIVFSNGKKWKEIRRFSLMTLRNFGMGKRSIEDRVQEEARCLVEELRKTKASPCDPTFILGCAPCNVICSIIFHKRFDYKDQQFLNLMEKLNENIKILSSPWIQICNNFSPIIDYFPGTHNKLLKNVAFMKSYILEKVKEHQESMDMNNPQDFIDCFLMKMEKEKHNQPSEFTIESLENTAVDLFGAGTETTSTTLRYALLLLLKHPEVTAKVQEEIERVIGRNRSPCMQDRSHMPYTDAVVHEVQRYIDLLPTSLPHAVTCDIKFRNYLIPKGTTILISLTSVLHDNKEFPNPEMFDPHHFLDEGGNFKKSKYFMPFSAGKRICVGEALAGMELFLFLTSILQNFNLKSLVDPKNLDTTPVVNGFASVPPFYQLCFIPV

Consider `CCC1C2CC3C4N(C)c5ccccc5C45CC(C2C5O)N3C1O` (stereo not given), for which the Potency result (in [1]; in test [2]; in [3]; in [4]; in test [5]; with HeLa) was “inactive” in each case. The Potency entry in the test with SKOV3 was “inactive”. Moreover, the max response in the test with KB-3-1 is 6.75% (inactive).
For `CN1CCc2cc3c(cc2C1C1OC(=O)c2c1ccc1c2OCO1)OCO3` (stereo not given), the Potency result (in test [1]; in test [2]; in test [3]; in test [6]; in [5]; in the test with HeLa) was “inactive” throughout. The Potency entry with SKOV3 was “inactive”.
In the case of `C[C@@H]1[C@H](O)[C@@H](C)/C=C/C=C/CC/C=C/C=C/C=C/C=C/[C@H](O[C@H]2O[C@@H](C)[C@H](O)[C@@H](N)[C@H]2O)C[C@@H]2O[C@](O)(C[C@@H](O)[C@H](O)CC[C@@H](O)C[C@@H](O)C[C@@H](O)CC(=O)O[C@H]1C)C[C@H](O)[C@H]2C(=O)O`, the Potency entry (in test [7]; in [4]; in [6]; with HeLa) was “inactive” throughout. Besides, the Potency in test [1] is 8.91 µM (active). Moreover, in the test with HACAT, the outcome was “inactive [at 17.4 µM]”.
In the case of `CC[C@@H](C)[C@@H]1NC(=O)[C@@H]2CCCN2C(=O)[C@@H](CC(O)CCl)OC(=O)CCNC(=O)[C@H](C)N(C)C(=O)[C@H](C(C)C)N(C)C1=O` (stereo not given in full) (cyclo([NMeA][βAla][X7]P[aIle][NMeV])), the Potency entry in test [1], in [2], in [6] and in test [5] was “inactive” in each case. Further, in test [3], the Potency is 0.483 µM (active).
With `COC1CC(O[C@H]2CC[C@@]3(C)C(CCC4C3CC[C@]3(C)[C@@H](C5=CC(=O)OC5)CC[C@]43O)C2)OC(C)C1O` (stereo not given in full), the Potency entry in test [1], in test [2], in test [4], in test [6] and in [5] was “inactive” throughout. The figures for the Potency in the test with HeLa and in the test on SKOV3 were 0.141 µM (active) and 0.126 µM (active), respectively.
As to `Cc1sc2c(c1C)C(c1ccc(Cl)cc1)=NC(CC(=O)Nc1ccc(O)cc1)c1nnc(C)n1-2` (stereo not given), the Potency result in [2], in test [8], in [9], in [10] and in test [5] was “inactive” throughout. For the same compound, the activity change, negative = inhibition in [11] was -87.5%. In addition, the Potency in the test on SKOV3 is 3.16 µM (active).
Consider `C[N@@+]1(CC2CC2)CC[C@]23c4c5ccc(O)c4O[C@H]2C(=O)CC[C@@]3(O)[C@H]1C5`, for which the Potency entry in [7], in test [2], in test [3] and in test [5] was “inactive” each time.
For `C=CCN1CC[C@]23c4c5ccc(O)c4O[C@H]2[C@@H](O)CC[C@@]3(O)[C@H]1C5`, the Potency entry (in test [1]; in test [4]; in test [6]; in test [5]; in the test with HeLa; with SKOV3) was “inactive” each time.
As to `CNc1ccc2oc(C[C@H]3O[C@@]4(CC[C@H]3C)O[C@H](C(C)C(=O)c3ccc[nH]3)[C@H](C)C[C@H]4C)nc2c1C(=O)O` (stereo not given in full), the figures for the Potency in test [1] and in test [3] were 11.2 µM (active) and 14.5 µM (active), respectively. Besides, the Potency entry in test [8] is “inactive”.
For `c1cncc(OC[C@@H]2CCN2)c1`, the Potency result in [1], in [2], in test [9], in test [3], in test [4] and in test [6] was “inactive” throughout. Moreover, the Potency result with HeLa and in the test with SKOV3 was “inactive” in each case.
On to `Cc1ccccc1CN1CCC(N2CCC(n3c(=O)[nH]c4ccccc43)CC2)CC1`, for which the Potency entry in [1], in [2], in [9], in test [3], in test [4] and in test [5] was “inactive” throughout. For the same compound, the Potency result in the test on HeLa was “inactive”. In addition, the Potency in [8] was 12 µM (active). The compound was called inactive in the test with NIH3T3.
